Bioassay records as filed in PubChem BioAssay.
Hits are enriched below; roughly 21% of the tested compounds scored in any of these assays.
Pf growth 48h – P. falciparum growth inhibition at 48 hours (one generation); 310,000 compounds, 5.9% hits; P. falciparum luciferase growth in erythrocytes, 48 h; Potency, µM (series often up to 28.7 µM), inactives show at the highest dose activity change, negative = inhibition, usual class: inhibitors; also: potency is read from the fitted curve at half-maximal effect; % is scaled to controls: 0 for no effect and ±100 for the full control effect
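Luciferase-expressing parasites in RBCs, 2% Hct / 0.1% parasitemia final; RPMI 1640 + 0.5% Albumax; 37 C, 5% CO2, one generation; luminescence read-out, lower signal = inhibition.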
Pf growth 96h – inhibits malaria parasite growth, 96 h. 320,000 compounds, 6.9% hits. AID 504834. Potency, µM (series often up to 28.7 µM), inactives show top-dose activity change, negative = inhibition, most hits filed as inhibitors. P. falciparum luciferase reporter growth, 96 h; also: potency is read from the fitted curve at half-maximal effect; % is scaled to controls: 0 for no effect and ±100 for the full control effect
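Infected RBCs, 2% Hct / 0.05% parasitemia final; luciferase-reporter P. falciparum; cpd 96 h, 37 C, 5% CO2; luciferase detection reagent; luminescence.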
Shiga inhibitor – inhibitors of Shiga toxin in Vero cells; Vero cells, Shiga toxin protein synthesis inhibition reporter; inhibition, % at 38.7 µM; 290,000 compounds, 9.2% hits; in the data active = inhibition mostly above about 28%, no sharp cut-off; inactive = mostly below about 43%; also: 0% is about no effect
CHX counter – affects cycloheximide protein synthesis inhibition readout, counter-screen. 300,000 compounds, 12% hits. max response, %. cell reporter, cycloheximide protein synthesis inhibition counterscreen; in the data active = max response mostly above about 13%, no sharp cut-off; inactive = mostly below about 14%; also: read at 38.3 µM for the half of the compounds with a filed dose; 0% is about no effect
* marks the source's active call; other numbers are inactive results; ! = not active in a repeat; [ ] = dose if it differs, or a comment. Unless noted, calls follow the shape of the dose curve; as a rule, active = well fitted inhibition curve with a large enough effect; inconclusive = small, poorly fitted or top-dose-only effect, or another doubt; inactive = no such curve, though single readings can be large or run the other way.

What do the screens show for `Cc1ccc(NC(=S)N2CCN(S(=O)(=O)c3ccccc3)CC2)cc1C`?
Pf growth 48h: -10%; Pf growth 96h: inconclusive; Shiga inhibitor: -12; CHX counter: -3

Results for CC1CC(C)CN(C(=O)Cn2nnc(-c3ccccc3)n2)C1 (configuration not stated) ?
Pf growth 48h: 8%; Pf growth 96h: -3%; Shiga inhibitor: 23; CHX counter: -3

How did CCCCNC(=O)Nc1ccccc1CC do in these assays?
Pf growth 48h: -7%; Pf growth 96h: -14%; Shiga inhibitor: -3; CHX counter: -1

How did O=C(COC(=O)/C=C/c1ccccc1[N+](=O)[O-])Nc1ccc(OC(F)F)cc1 do in these assays?
Pf growth 48h: 8%; Pf growth 96h: 29%; Shiga inhibitor: -3; CHX counter: 8

How did CC1=NN(c2nc3ccccc3[nH]2)C(=O)/C1=C/N(C)C do in these assays?
Pf growth 48h: 126%; Pf growth 96h: inconclusive; Shiga inhibitor: 2; CHX counter: -5

How did Cc1ccc2oc(C(=O)N(Cc3ccccc3)C3CCS(=O)(=O)C3)c(C)c2c1 (configuration not stated) do in these assays?
Pf growth 48h: -19%; Pf growth 96h: inconclusive; Shiga inhibitor: 1; CHX counter: 2

Results for CC(Sc1nnc(NC2CC2)s1)C(=O)Nc1ccc(N2CCOCC2)cc1 (configuration not stated) ?
Pf growth 48h: 5%; Pf growth 96h: 2%

What do the screens show for `COc1ccccc1NS(=O)(=O)c1cc(NC(=O)c2cc(=O)[nH]c3ccccc23)ccc1N1CCOCC1`?
Pf growth 48h: 10µM*; Pf growth 96h: inconclusive; Shiga inhibitor: -5; CHX counter: -4

How did COc1ccc(CNn2c(-c3cccc(C)c3)nc3ccccc3c2=O)cc1OC do in these assays?
Pf growth 96h: 12µM*; Shiga inhibitor: -10; CHX counter: 0

How did C=C(C)COc1ccc2c(C)c(CC(=O)N3C[C@H]4C[C@@H](C3)c3cccc(=O)n3C4)c(=O)oc2c1C do in these assays?
Pf growth 48h: inconclusive; Pf growth 96h: 12µM*; Shiga inhibitor: -5; CHX counter: -1

What do the screens show for `CSc1nc(-c2ccc(Cl)cc2)c(C#N)c(=O)[nH]1`?
Pf growth 48h: 5%; Pf growth 96h: 14%; Shiga inhibitor: -2; CHX counter: -2

What do the screens show for `O=C(CSc1n[nH]c(=O)n1C1CC1)Nc1cc(Cl)ccc1Oc1ccccc1`?
Pf growth 48h: inconclusive; Pf growth 96h: inconclusive; Shiga inhibitor: -5; CHX counter: -3

How did COCCCNC(=O)COc1ccc(S(=O)(=O)NCc2ccccc2)cc1Cl do in these assays?
Pf growth 48h: -11%; Pf growth 96h: inconclusive; Shiga inhibitor: -5; CHX counter: -4

What do the screens show for `O=C(Nc1cc(Cl)c(Cl)cc1Cl)c1cccnc1`?
Pf growth 48h: 22%; Pf growth 96h: -18%; Shiga inhibitor: 2; CHX counter: 1

What do the screens show for `N#C/C(=C\c1cccc([N+](=O)[O-])c1)C(=O)NCc1ccc(Cl)cc1`?
Pf growth 48h: inconclusive; Pf growth 96h: inconclusive; Shiga inhibitor: 14; CHX counter: -3

Results for O=C1OC(c2ccc(F)cc2)=N/C1=C\C=C/c1ccccc1 ?
Pf growth 48h: 6%; Pf growth 96h: inconclusive; Shiga inhibitor: -7; CHX counter: -5

How did Oc1c(CN2CCN(c3ccccc3)CC2)cc(Br)c2cccnc12 do in these assays?
Pf growth 48h: 1.9µM*; Pf growth 96h: inconclusive; Shiga inhibitor: 17; CHX counter: -2

How did O=c1c2ccccc2oc2ccc(NCCCN3CCOCC3)cc12 do in these assays?
Pf growth 48h: 312%; Pf growth 96h: 216%; Shiga inhibitor: 43*; CHX counter: 36*

What do the screens show for `O=[N+]([O-])c1ccc(O)c(/C=N/NC2=NS(=O)(=O)c3ccccc32)c1`?
Pf growth 48h: 2.6µM*; Pf growth 96h: 5%[5.75 µM]; Shiga inhibitor: 1; CHX counter: 10

How did Cc1ccccc1NC(=O)Cn1c(=O)oc2ccccc21 do in these assays?
Pf growth 48h: 5%; Pf growth 96h: 4.1µM*; Shiga inhibitor: -7; CHX counter: -1

What do the screens show for `O=C(COc1ccc([N+](=O)[O-])cc1)Nc1ccccc1N1CCCC1`?
Pf growth 48h: 0%; Pf growth 96h: 27%; Shiga inhibitor: -12; CHX counter: 1

Results for Cc1cc(C)n(-c2nc(NCC(C)O)c3c4c(sc3n2)CCCC4)n1 (configuration not stated) ?
Pf growth 96h: inconclusive; Shiga inhibitor: 32; CHX counter: 16*

How did O=C(O)CCc1ccc(-c2cccs2)o1 do in these assays?
Pf growth 48h: 3%; Shiga inhibitor: 12; CHX counter: 12

Results for Cc1ccc(Oc2nc(CN3CCOCC3)nc3sc4c(c23)CCC(C)C4)cc1C (configuration not stated) ?
Pf growth 48h: 12µM*; Pf growth 96h: inconclusive; Shiga inhibitor: -11; CHX counter: -3

What do the screens show for `O=C(NC1CCC(O)CC1)c1cccc2cccnc12` (configuration not stated)?
Pf growth 48h: 12%; Pf growth 96h: -12%; Shiga inhibitor: -6; CHX counter: 0

What do the screens show for `COc1cc(OC)c(C(=O)O/N=C(\N)c2ccc(C)cc2)cc1OC`?
Pf growth 48h: inconclusive; Pf growth 96h: 80%; Shiga inhibitor: 11; CHX counter: 15*

Results for Cc1ccccc1NC(=O)CSc1nnc(Cc2ccccc2)o1 ?
Pf growth 48h: -20%; Pf growth 96h: -14%; Shiga inhibitor: -2; CHX counter: 1

What do the screens show for `O=C(NCCN1CCc2ccccc2C1)Nc1ccc(F)cc1`?
Pf growth 48h: -15%; Pf growth 96h: -2%; Shiga inhibitor: 1; CHX counter: 1

What do the screens show for `COCCn1c(COC)nc2ccccc21`?
Pf growth 48h: -9%; Pf growth 96h: -5%; Shiga inhibitor: -4; CHX counter: -2

Results for Cc1ccc(C)c(NC(=O)COC(=O)c2ccc3c(c2)OCCO3)c1 ?
Pf growth 48h: 34%; Pf growth 96h: inconclusive

How did CCOC(=O)c1c(C)[nH]c(C(=O)Cn2c(=O)oc3ccccc32)c1C do in these assays?
Pf growth 48h: 6%; Pf growth 96h: 28%; Shiga inhibitor: 16; CHX counter: 30*

How did CCOC(=O)Cc1c(C)nc2c(-c3ccccc3)cnn2c1C do in these assays?
Pf growth 48h: 5%; Pf growth 96h: 25%; Shiga inhibitor: 47; CHX counter: 36*

What do the screens show for `CCNC(=S)NN=C1c2ccccc2-c2ccccc21`?
Pf growth 48h: -19%; Pf growth 96h: 4.7µM*; Shiga inhibitor: 4; CHX counter: 2

Results for O=C(/C(=N/N=C/c1ccc(O)c(O)c1O)c1ccccc1)c1ccccc1 ?
Pf growth 48h: 10µM*; Pf growth 96h: inconclusive; Shiga inhibitor: 12; CHX counter: 6

What do the screens show for `CC(=O)c1ccc(N2CCN(C(=O)c3cc(-c4ccncc4)nc4ccc(Cl)cc34)CC2)cc1`?
Pf growth 48h: inconclusive; Pf growth 96h: 0%; Shiga inhibitor: 24; CHX counter: 14*
